This assay deals with Vero E6 infected with SARS-CoV-2. In words: morphology score (similarity to uninfected cells); higher = more like uninfected cells. The settings on record: 24 h.
For `NC(=O)CN1C=CCC(C(N)=O)=C1` [caricotamide] (10 µM), the morphology score was found to be 0.109.

Compound `CC(C)(C)OC(=O)N[C@H]1CCCCC/C=C\[C@@H]2C[C@@]2(C(=O)NS(=O)(=O)C2CC2)NC(=O)[C@@H]2C[C@@H](OC(=O)N3Cc4cccc(F)c4C3)CN2C1=O` [danoprevir] (10 µM) had a morphology score of -0.0154. Compound `O=C(O)COc1cccc(-c2ocnc2-c2nc(-c3ccccc3)c(-c3ccccc3)o2)c1` (10 µM) displayed a morphology score of 0.194.

`C[n+]1ccc(C(=O)NCc2ccccc2)cc1` [enisamium-iodide] (10 µM) came in with a morphology score of 0.172. In turn, `COc1ccc(CCC(=O)c2c(O)cc(O[C@@H]3O[C@H](CO)[C@@H](O)[C@H](O)[C@H]3O[C@@H]3O[C@@H](C)[C@H](O)[C@@H](O)[C@H]3O)cc2O)cc1O` [Neohesperidin dihydrochalcone (Nhdc)] (10 µM) showed a morphology score of 0.0549. As for `CN1C(=O)CC(C)(c2ccccc2)C1=O` (stereo not drawn) [methsuximide] (10 µM), the figure is 0.0784; as for `CCOc1ccccc1OCC1CNCCO1` (stereo not drawn) [viloxazine] (10 µM), 0.0033. The compound `CN1CCc2c(c3ccccc3n2Cc2ccc(C(=O)NO)cc2)C1` [tubastatin-A] (0.833333 µM) showed a morphology score of 0.115.

`CCc1c(O)cc(O)c(C(=O)c2ccc(OCCN3CCOCC3)c(OC)c2)c1CC(=O)N(CCOC)CCOC` (10 µM): the morphology score is -0.0338. On to `O=S1(=O)c2cccc3cccc(c23)N1CCCN1CCN(c2ccc(F)cc2)CC1` [fananserin] (10 µM), for which the morphology score is -0.0356.

`CCn1c2ccccc2c2cc(Nc3ccnc(NCCCN4CCOCC4)n3)ccc21` (0.833333 µM) returned a morphology score of 0.235. The figure for `CC(O)CN1CCN(CC(=O)[O-])CCN(CC(=O)[O-])CCN(CC(=O)[O-])CC1.[Gd+3]` (stereo not drawn) [gadoteridol] (10 µM) is -0.0781; for `NCCS(=O)(=O)O` [taurine] (10 µM) it is 0.19. In turn, `Fc1ccc(C(OCCN2CCN(C/C=C/c3ccccc3)CC2)c2ccc(F)cc2)cc1` (10 µM) returned a morphology score of 0.456. In turn, `CCCCC[C@H](O)/C=C/[C@H]1[C@H](O)CC(=O)[C@@H]1CCCCCCC(=O)O` [alprostadil] (10 µM) displayed a morphology score of 0.11.

With `COc1cc(NC(=O)c2cccc(-n3cc(NC(=O)Nc4cccc(C)c4)cn3)c2)cc(OC)c1OC` (10 µM), the morphology score is -0.0791. For the compound `CC(C)SC(=N)N` [S-isopropylisothiourea] (10 µM), the morphology score is 0.0211.

Turning to `CC(C)OC(=O)C1=CN(C(=O)c2ccc(F)c(F)c2)CC(C)(C)c2c1[nH]c1ccccc21` (10 µM), the morphology score came to 0.0521. `O=[N+]([O-])c1cn2c(n1)OC[C@@H](OCc1ccc(OC(F)(F)F)cc1)C2` [pretomanid] (10 µM) showed a morphology score of 0.0902. On to `O=C(CC(c1ccccc1)c1ccccc1)N1CCN(C(c2ccccc2)c2ccccc2)CC1` (10 µM), for which the morphology score was 0.0825. As for `CO/N=C(\C(=O)N[C@@H]1C(=O)N2C(C(=O)[O-])=C(C[n+]3ccn4ncccc43)CS[C@H]12)c1nsc(N)n1` [cefozopran] (10 µM), the figure is 0.0209.

`C[S+]([O-])c1ccc(-c2nc(-c3ccc(F)cc3)c(-c3ccncc3)[nH]2)cc1` (stereo not drawn) (10 µM) registered a morphology score of 0.0867. Take `CCOC(=O)c1ccc(-c2ccc(OC(=O)N(C)Cc3cccc(-c4ccncc4)c3)cc2)cc1` (10 µM): the morphology score turned out to be 0.0201. `COc1ccc(C(=O)c2c(C)n(CCN3CCOCC3)c3ccccc23)cc1` [pravadoline] (10 µM): the morphology score came to 0.0547. For `FCc1ccc(OCCOc2ccc(Cl)cc2Cl)c(Cl)n1` (10 µM), the morphology score is -0.0669. As for `CCN(CC)CCOc1ccc(C(O)(Cc2ccc(Cl)cc2)c2ccc(C)cc2)cc1` (stereo not drawn) [Triparanol] (0.833333 µM), the figure is 0.0848; as for `CCOC(=O)c1cnc2c(cnn2CC)c1NN=C(C)C` [etazolate] (10 µM), 0.254; as for `COc1ccc(C(=O)C2CCN(CC(=O)N(Cc3nc4c(c(=O)[nH]3)COCC4)CC3CC3)CC2)cc1` (10 µM), 0.165. Consider `N[C@@H](Cc1c[nH]c2ccc(O)cc12)C(=O)O` [5-hydroxytryptophan] (10 µM), for which the morphology score is 0.197. `Cc1ncc(CO)c(CO)c1O` [pyridoxine] (10 µM) registered a morphology score of 0.0823. The compound `CCOc1nc2cccc(C(=O)O)c2n1Cc1ccc(-c2ccccc2-c2noc(=O)[nH]2)cc1` [azilsartan] (10 µM) had a morphology score of 0.0851. `C[C@]12CCC(=O)C=C1CC[C@@H]1[C@@H]2C(=O)C[C@]2(C)C(=O)CC[C@@H]12` [adrenosterone] (10 µM): the morphology score was -0.109. Take `Cc1cccc(Nc2cc(Cl)nc(SCC(=O)O)n2)c1C` [pirinixic-acid] (10 µM): the morphology score amounted to 0.0216.

Source of the values: the supplement of paper PMC13380429.
